# Rows were chosen to be rich in hits. Some 3.6% of all compounds tested hit in one or more screens of this group.
# Abeta rescue: restores growth of yeast expressing A-beta42 peptide. yeast expressing A-beta42, growth rescue, OD600, 48 h; response scale: 0% DMSO, 100% iron-clioquinol control. Potency, µM (titrated, usually from 46.1 µM), usual class: activators. 410,000 compounds, 0.063% hits; also: nearly all actives have a fitted effect of over 55% in size
#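 Yeast growth medium received pinned compounds, then yeast cells expressing toxic A-beta were added; plates incubated at 30 C for 48 hr. Growth read as absorbance at 600 nm, normalized to DMSO and equimolar FeCl3 plus clioquinol controls.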
# aSyn yeast inh: rescues yeast growth from alpha-synuclein toxicity. 370,000 compounds, 0.14% hits. Potency, µM (highest dose often 46.1 µM), for inactives: at the top dose growth rescue (activation), actives largely listed as activators. Yeast expressing alpha-synuclein, growth rescue, BacTiter-Glo, 24 h; also: % of control where 0% means no effect; nearly all actives have a fitted effect of over 65% in size
#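 Readout is rescue of growth in alpha-synuclein-expressing yeast, so inhibitors of toxicity appear as activators. Growth after 24 hr at 30 deg C in galactose medium is quantified by luminescence.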
# Mm-Cpn inhibitor: blocks the Methanococcus maripaludis chaperonin Mm-Cpn | purified Mm-Cpn ATPase, ADP Transcreener TR-FRET | Potency, µM (series often up to 76.9 µM), for the others: at the top dose activity, negative = inhibition, hits mostly inhibitors | 330,000 compounds, 0.031% hits | AID 504842; also: % is scaled to controls: 0 for no effect and ±100 for the full control effect; nearly all actives have a fitted effect of over 80% in size
#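 ATP (10 uM final) was added to archaeal chaperonin (25 nM final) after 10 min exposure to test compound at 37°C; after 30 min further incubation, ADP was detected by competitive TR-FRET.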
# TDP-43 yeast inh: TDP-43 toxicity inhibition in yeast | TDP-43 expressing yeast growth rescue, BacTiter-Glo, 24 h | 410,000 compounds, 1.8% hits | Potency, µM (doses to about 46.1 µM), inactives show at the highest dose growth rescue (activation), usual class: activators | AID 652104; also: % of control where 0% means no effect; nearly all actives have a fitted effect of over 50% in size
#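 Luminescence from BacTiter-Glo reports growth of TDP-43-expressing yeast after 24 hr at 30 deg C with compound. Cells were raffinose-pregrown to mid-log, then seeded in galactose medium at OD600=0.02.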
# ClpP mod: qHTS Assay for Activators of ClpP. ATP-dependent Clp protease proteolytic subunit (Bacillus subtilis (strain 168)), P80244. purified B. subtilis ClpP, FRET peptide cleavage, 20 min. Potency, µM (series often up to 57.5 µM), inactives show at the highest dose activity change, negative = active. 340,000 compounds, 1.9% hits. AID 651965, 2013; active = well fitted falling curve with a large enough effect; inconclusive = small, poorly fitted or top-dose-only effect; inactive = no such curve, though single readings can be large or run the other way; also: the source files actives as falling curves though it sought activators and does not explain the sign; nearly all actives have a fitted effect of over 65% in size
#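 FRET quenching reversal measured ClpP activation: 10 microg/mL B. subtilis ClpP at pH 8 with the FRET-FV decapeptide, read at 430 nm after 320 nm excitation. The 20-min minus 0-min signal was scaled between DMSO/no-enzyme wells and ADEP (5.8 microM final).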
# FUS suppressor: suppressors of FUS proteinopathy in yeast | S. cerevisiae FUS-expressing, growth rescue, OD600, 24 h | Potency, µM (top dose mostly 76.6 µM), hits mostly activators | 390,000 compounds, 0.24% hits;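 also: plate controls were DMSO vehicle for no effect and reference control for full effect; nearly all actives have a fitted effect of over 55% in size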
#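 Compound concentration series was pinned onto galactose-induced FUS-expressing yeast seeded at OD 0.005. Plates sat 24hr at 30C; absorbance at 600 nm gave growth. DMSO served as background control.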
# An asterisk follows results filed as active; i = inactive; ? = inconclusive; / = no result given; ! = not confirmed by another sample. Unless noted, calls follow the shape of the dose curve; as a rule, active = well fitted curve in the direction sought with a large enough effect; inconclusive = small, poorly fitted or top-dose-only effect, or another doubt; inactive = no such curve, though single readings can be large; an effect the other way counts as inactive or inconclusive. Potency is read from the fitted curve at half-maximal effect.
SMILES,Abeta rescue,aSyn yeast inh,Mm-Cpn inhibitor,TDP-43 yeast inh,ClpP mod,FUS suppressor
O=C(O)CC1CC(O)CCC1=O (stereo not drawn),i,-0.6%,/,2.8%,-4.0%,i
Cc1cccc(SCC(=O)Nc2ccc3c(c2)OCCO3)c1,i,23.4%,-3.7%,11.2µM*,2.0%,i
CCOc1ccccc1NC(=S)Nc1ncccc1C,i,-10.5%,-1.5%,14.1µM*,-2.8%,/
COc1cc(C(=O)Nc2ccc3oc(-c4ccc(C)c(Br)c4)nc3c2)cc(OC)c1OC,i,/,/,10µM*,?,i
Cc1cc(=O)oc2cc(OCc3ccccc3)ccc12,i,-0.3%,-4.1%,0.3%,-3.3%,i
CCOC(=O)[C@]12CCCC=C1N(Cc1ccccc1)C(=O)[C@H](CC(=O)NCC13CC4CC(CC(C4)C1)C3)C2,i,6.2%,/,-4.5%,-3.5%,12.6µM*
COc1ccc(Cc2nnc(NC(=O)Cc3cccs3)s2)cc1OC,i,1.0%,-1.7%,14.9%,28.2µM*,i
Cc1cc2n(n1)C(c1ccco1)Nc1ccccc1-2 (stereo not drawn),i,13.2%,0.1%,16.8%,?,i
Cc1ccccc1NC(=O)COc1coc(CN2CCN(Cc3ccccc3)CC2)cc1=O,i,-5.4%,-1.1%,-1.6%,-1.8%,i
CCOC(=O)NC(=O)CSc1nc(C)cc(C)c1C#N,i,2.0%,-0.8%,15.8µM*,16.3%,i
CCn1c(SCC(=O)N2CCC(C)CC2)nnc1-c1ccc(S(=O)(=O)N2CCN(C)CC2)cc1,i,/,-0.8%,6.7%,31.6µM*,i
N#Cc1sc(NCc2ccccc2)nc1Cl,i,10.9%,-5.4%,8.5%,/,i
CCC(CC)C(=O)Nc1nnc(SCc2cc(=O)c3ccccc3[nH]2)s1,i,/,/,7.2%,-0.7%,i
Cc1ccccc1NC1=NC(=S)N(c2ccccc2)C12CCCCC2,i,-0.2%,-1.6%,?,28.2µM*,i
COCCCNc1nc2ccccc2nc1NS(=O)(=O)c1ccc(C)c(C)c1,i,9.3%,-8.4%,?,/,i
Cc1cc(NCCN(C)C)n2nc(-c3cccs3)cc2n1,i,3.0%,0.1%,1.5%,28.2µM*,i
COc1ccc(C(=O)c2oc3ccccc3c2NC(=O)COc2ccccc2)cc1,i,/,/,16.8%,-16.0%,i
Cc1cc(SCC(=O)c2ccc(O)c(O)c2)nc2ccccc12,i,?,-0.5%,22.4µM*,/,i
COc1ccc(CNC(=O)CCSCc2cccc(F)c2)cc1,i,15.0%,1.7%,10µM*,-0.4%,i
CC(=O)Nc1ccc(-c2nc3ccccc3c(=O)o2)cc1,i,6.1%,1.4%,2.5%,/,i
Cc1cccc(-c2nc3c4ccccc4nc(N4CCN(c5cc(C)ccc5C)CC4)n3n2)c1,i,/,/,8.5%,0.2%,i
COc1ccc(NC(=O)c2c(NC(=O)COc3ccc(Cl)cc3)sc3c2CCCCC3)cc1,i,/,/,8.91µM*,1.4%,i
COc1cccc(NC(=O)C2CCCN2C(=O)Nc2cccc3c2OCO3)c1 (stereo not drawn),/,/,/,/,/,i
Cc1cccc(C)c1NC(=O)C(=O)c1cn(C)c2ccccc12,i,7.0%,56.2µM*,/,/,i
CCN(CC)CCNC(=O)c1ccc2c(c1)NC(=O)C(CS(=O)(=O)Cc1cccc(Br)c1)N2 (stereo not drawn),i,/,/,-11.7%,7.94µM*,?
SMILES,Abeta rescue,aSyn yeast inh,Mm-Cpn inhibitor,TDP-43 yeast inh,ClpP mod,FUS suppressor
O=C1CC(c2ccccc2F)c2cc3c(cc2N1)CCC3 (stereo not drawn),i,16.7%,0.8%,-12.3%,0.7%,i
COc1ccc(NC(=S)NC(=O)c2ccccc2)cn1,i,1.5%,-1.0%,4.5%,3.5%,i
Cc1cc(C)c2cc(C#N)c(N3CCCC3)nc2c1,i,0.0%,-3.0%,4.1%,25.1µM*,i
O=C(CCC(=O)OCc1ccc(C(=O)Oc2ccc(Cl)cc2)cc1)Nc1ccccc1,i,-4.1%,0.8%,-3.0%,-2.3%,i
CCCCc1nn2c(=O)cc(COC(=O)c3ccco3)nc2s1,i,/,/,11.2%,-1.2%,i
O=C(OCC(=O)N1CCCc2ccccc21)c1ccccc1[N+](=O)[O-],i,6.1%,-0.2%,35.5µM*,-2.4%,/
CCOC(=O)CSc1cccc2cccnc12,i,-3.1%,0.2%,28.7%,15.8µM*,i
CC(=O)c1ccc(NC(=O)c2cn(-c3ccccc3)nc2-c2ccc(Br)cc2)cc1,i,/,/,-1.4%,0.0%,i
COc1ccc(S(=O)(=O)N2CCN(C(=O)c3oc4ccccc4c3C)CC2)cc1,i,-15.3%,-8.0%,11.2µM*,-2.7%,?
COC(=O)c1[nH]c2ccc(C)cc2c1NC(=O)CN1CCC(C)CC1,i,1.2%,-2.8%,?,28.2µM*,i
Cc1ccc(-n2c(CCC(=O)O)ccc2-c2cccs2)cc1C,i,4.9%,0.0%,12.4%,11.2µM*!,i
O=S1(=O)CCO[C@H]2CCCC[C@@H]2N1Cc1ccccc1,/,/,/,/,-0.6%,/
COc1ccccc1OCCCCn1c(C2CC(=O)N(c3ccccc3Cl)C2)nc2ccccc21 (stereo not drawn),i,/,/,29.7%,0.7%,i
CC(=O)NC(CC(=O)NNC(=O)COc1c(C)cccc1C)c1ccccc1 (stereo not drawn),i,-9.3%,0.5%,15.8%,-0.6%,/
CCCn1c2ccccc2c2cc(C(=O)O)ccc21,i,4.2%,-3.1%,6.31µM*,-20.4%,i
O=C(NC(=S)NCCc1ccccc1)c1ccccc1F,i,-9.8%,-0.6%,11.2µM*,-0.6%,i
COc1ccc(-c2nc(C#N)c(NCCc3ccccc3)o2)cc1,i,5.6%,0.1%,-13.5%,31.6µM*,i
CC(C)(C)OC(=O)N1CCC(c2c(C(=O)NCc3ccc4c(c3)OCO4)cnn2-c2ccccc2Cl)CC1,i,/,/,4.6%,1.4%,i
CCN1CCSc2ccc(C(=O)NC(C)c3ccccc3)cc21 (stereo not drawn),i,/,/,-2.4%,3.7%,i
COCCNc1nc2ccccc2nc1NS(=O)(=O)c1ccc(C)cc1C,i,1.7%,-13.5%,9.3%,28.2µM*,i
